Out of some 5,500 compounds screened, about 2,000 (36%) were called active. Inconclusive results (about 18%) are left out. Cut-off read from the data, not from the text of the source: active = normalized growth mostly below about 0.91 (no sharp cut-off); inconclusive = no clear call, values can overlap the other calls; inactive = mostly above about 0.92. Some of the results follow.
Assay: chemical genetic growth profiling, strain panel (AID 1159580);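 note: tested at 20 µM; growth read once vehicle control cultures reached saturation at 30 °C; 1 = growth at the plate median or of vehicle wells; lower values mean less growth of the strain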
Settings: growth OD

Measured: normalized growth

CCCCC1C(=O)N(c2ccccc2)N(c2ccc(O)cc2)C1=O (stereo not given)
inactive: S. cerevisiae deletion strains, locus YJR075W, strain HOC1, hits give low values 0.998 | S. cerevisiae deletion strains, locus YKL009W, strain mrt4, hits give low values 1.01 | S. cerevisiae deletion strains, locus YKL068W, hits give low values 0.987 | S. cerevisiae deletion strains, locus YKL085W, strain MDH1 (second series), hits give low values 0.993 | S. cerevisiae deletion strains, locus YKL085W, strain MDH1, hits give low values 0.993 | S. cerevisiae deletion strains, locus YKL160W, strain elf1, hits give low values 1.03 | S. cerevisiae deletion strains, locus YKL190W, strain CNB1, hits give low values 1 | S. cerevisiae deletion strains, locus YKR001C, strain vps1, hits give low values 0.927 | S. cerevisiae deletion strains, locus YKR026C, strain gcn3, hits give low values 1.01 | S. cerevisiae deletion strains, locus YKR091W, strain srl3, hits give low values 0.996 | S. cerevisiae deletion strains, locus YLL001W, strain dnm1, hits give low values 1.02 | S. cerevisiae deletion strains, locus YLL026W, hits give low values 1 | S. cerevisiae deletion strains, locus YLL041C, strain sdh2, hits give low values 1 | S. cerevisiae deletion strains, locus YLR027C, strain aat2, hits give low values 0.994 | S. cerevisiae deletion strains, locus YLR039C, strain RIC1, hits give low values 0.963 | S. cerevisiae deletion strains, locus YLR058C, strain SHM2, hits give low values 0.976 | S. cerevisiae deletion strains, locus YLR102C, strain apc9, hits give low values 0.996 | S. cerevisiae deletion strains, locus YLR113W, strain HOG1, hits give low values 0.948 | S. cerevisiae deletion strains, locus YLR221C, strain rsa3, hits give low values 1.02 | S. cerevisiae deletion strains, locus YLR258W, strain gsy2, hits give low values 0.998 | S. cerevisiae deletion strains, locus YLR262C, strain YPT6 (second series), hits give low values 0.956 | S. cerevisiae deletion strains, locus YLR262C, strain YPT6, hits give low values 0.903 | S. cerevisiae deletion strains, locus YLR268W, strain sec22, hits give low values 1.04 | S. cerevisiae deletion strains, locus YLR320W, strain mms22, hits give low values 1.04 | S. cerevisiae deletion strains, locus YLR330W, strain CHS5, hits give low values 0.996 | S. cerevisiae deletion strains, locus YLR342W, strain FKS1 (second series), hits give low values 0.99 | S. cerevisiae deletion strains, locus YLR342W, strain FKS1, hits give low values 1.01 | S. cerevisiae deletion strains, locus YLR357W, strain rsc2, hits give low values 1.01 | S. cerevisiae deletion strains, locus YLR370C, strain arc18, hits give low values 1 | S. cerevisiae deletion strains, locus YLR371W, strain rom2, hits give low values 0.971 | S. cerevisiae deletion strains, locus YLR384C, strain iki3, hits give low values 0.997 | S. cerevisiae deletion strains, locus YLR418C, strain cdc73, hits give low values 1 | S. cerevisiae deletion strains, locus YML016C, strain PPZ1, hits give low values 0.991 | S. cerevisiae deletion strains, locus YML032C, strain rad52, hits give low values 0.996 | S. cerevisiae deletion strains, locus YML120C, strain ndi1, hits give low values 1.01 | S. cerevisiae deletion strains, locus YML124C, strain tub3, hits give low values 0.99 | S. cerevisiae deletion strains, locus YMR058W, strain fet3, hits give low values 1 | S. cerevisiae deletion strains, locus YMR078C, strain ctf18, hits give low values 0.986 | S. cerevisiae deletion strains, locus YMR125W, strain sto1, hits give low values 1 | S. cerevisiae deletion strains, locus YMR129W, hits give low values 1.01 | S. cerevisiae deletion strains, locus YMR205C, strain PFK2, hits give low values 1.02 | S. cerevisiae deletion strains, locus YMR223W, strain ubp8, hits give low values 0.968 | S. cerevisiae deletion strains, locus YMR231W, strain pep5, hits give low values 1 | S. cerevisiae deletion strains, locus YMR307W, strain GAS1, hits give low values 0.952 | S. cerevisiae deletion strains, locus YNL067W, strain RPL9B, hits give low values 0.999 | S. cerevisiae deletion strains, locus YNL071W, strain lat1, hits give low values 0.997 | S. cerevisiae deletion strains, locus YNL153C, strain GIM3, hits give low values 0.984 | S. cerevisiae deletion strains, locus YNL183C, strain NPR1, hits give low values 0.954 | S. cerevisiae deletion strains, locus YNL209W, strain ssb2, hits give low values 1 | S. cerevisiae deletion strains, locus YNL233W, strain BNI4, hits give low values 0.989 | S. cerevisiae deletion strains, locus YNL248C, strain rpa49, hits give low values 1.03 | S. cerevisiae deletion strains, locus YNL250W, strain rad50, hits give low values 0.985 | S. cerevisiae deletion strains, locus YNL271C, strain bni1, hits give low values 1 | S. cerevisiae deletion strains, locus YNL298W, strain CLA4, hits give low values 0.987 | S. cerevisiae deletion strains, locus YNL307C, strain MCK1, hits give low values 0.987 | S. cerevisiae deletion strains, locus YNL322C, strain KRE1 (second series), hits give low values 1.02 | S. cerevisiae deletion strains, locus YNL322C, strain KRE1, hits give low values 0.993 | S. cerevisiae deletion strains, locus YNR049C, strain mso1, hits give low values 1.01 | S. cerevisiae deletion strains, locus YNR052C, strain pop2, hits give low values 0.996 | S. cerevisiae deletion strains, locus YOL006C, strain TOP1, hits give low values 0.982 | S. cerevisiae deletion strains, locus YOL012C, strain htz1 0.972 | S. cerevisiae deletion strains, locus YOL147C, strain pex11, hits give low values 0.998 | S. cerevisiae deletion strains, locus YOR001W, strain rrp6, hits give low values 0.989 | S. cerevisiae deletion strains, locus YOR061W, strain CKA2, hits give low values 0.959 | S. cerevisiae deletion strains, locus YOR069W, strain VPS5, hits give low values 1 | S. cerevisiae deletion strains, locus YOR070C, strain gyp1, hits give low values 1.02 | S. cerevisiae deletion strains, locus YOR080W, strain dia2, hits give low values 0.993 | S. cerevisiae deletion strains, locus YOR083W, strain WHI5, hits give low values 1.04 | S. cerevisiae deletion strains, locus YOR106W, strain vam3, hits give low values 1.02 | S. cerevisiae deletion strains, locus YOR136W, strain idh2, hits give low values 0.983 | S. cerevisiae deletion strains, locus YOR144C, strain elg1, hits give low values 0.985 | S. cerevisiae deletion strains, locus YOR184W, strain ser1, hits give low values 0.983 | S. cerevisiae deletion strains, locus YOR231W, strain MKK1, hits give low values 0.987 | S. cerevisiae deletion strains, locus YOR265W, strain rbl2, hits give low values 0.996 | S. cerevisiae deletion strains, locus YOR270C, strain vph1, hits give low values 1.03 | S. cerevisiae deletion strains, locus YOR290C, strain snf2, hits give low values 1.02 | S. cerevisiae deletion strains, locus YOR316C, strain cot1, hits give low values 0.989 | S. cerevisiae deletion strains, locus YPL051W, strain arl3, hits give low values 1.01 | S. cerevisiae deletion strains, locus YPL055C, strain LGE1, hits give low values 0.938 | S. cerevisiae deletion strains, locus YPL078C, strain atp4, hits give low values 1.02 | S. cerevisiae deletion strains, locus YPL106C, strain sse1, hits give low values 1.02 | S. cerevisiae deletion strains, locus YPL240C, strain hsp82, hits give low values 1.01 | S. cerevisiae deletion strains, locus YPL241C, strain CIN2, hits give low values 0.99 | S. cerevisiae deletion strains, locus YPL256C, strain CLN2, hits give low values 0.953 | S. cerevisiae deletion strains, locus YPR119W, strain clb2, hits give low values 0.982 | S. cerevisiae deletion strains, locus YPR141C, strain kar3, hits give low values 0.972 | S. cerevisiae deletion strains, locus YPR163C, strain tif3, hits give low values 0.986 | S. cerevisiae deletion strains, locus YPR167C, strain met16, hits give low values 0.987 | S. cerevisiae deletion strains, strain wtn01, hits give low values 1 | S. cerevisiae strains, strain wild type, hits give low values 1
